Columns and labels:
Assay in all cases: DAPPL (digital affinity profiling via proximity ligation, sequencing); 10 mM Tris-HCl pH 7.5, 50 mM NaCl, 1 mM DTT, 4% glycerol, room temperature, 30 min; GST-TFs on glutathione beads, 16-mer random dsDNA library, 0.1% formaldehyde crosslink after washing; high values mean tight binding
FEV = molecular target: T1, FEV (Homo sapiens, UniProt Q99581 1-238); conditions: protein: recombinant; tags: N-terminal GST; dsDNA, one strand shown
T1 sequence: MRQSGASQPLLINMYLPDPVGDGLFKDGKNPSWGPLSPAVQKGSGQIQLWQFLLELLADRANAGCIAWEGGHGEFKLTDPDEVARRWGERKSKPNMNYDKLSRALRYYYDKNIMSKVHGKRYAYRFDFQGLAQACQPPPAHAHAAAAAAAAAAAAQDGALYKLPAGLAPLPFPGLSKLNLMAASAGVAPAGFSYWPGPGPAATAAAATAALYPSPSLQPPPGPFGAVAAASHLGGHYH
In short: (§1)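 Each value of binding signal is a hexamer's read frequency for a factor divided by the same hexamer's frequency in the tag-only sample. Barcoded, bead-captured GST fusions of human transcription factors made in yeast were pooled with that sample and incubated with 200 nmole of a random double-stranded 16-mer DNA library in Tris/NaCl/DTT/glycerol buffer at room temperature for 30 min. Washing, 0.1% formaldehyde crosslinking, proximity ligation, PCR and Illumina NextSeq500 sequencing followed.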

ETV5 = ETV5 (Homo sapiens, UniProt P41161 1-510); conditions: protein: recombinant; tags: N-terminal GST; dsDNA, one strand shown
Sequence of ETV5 (P41161 whole entry): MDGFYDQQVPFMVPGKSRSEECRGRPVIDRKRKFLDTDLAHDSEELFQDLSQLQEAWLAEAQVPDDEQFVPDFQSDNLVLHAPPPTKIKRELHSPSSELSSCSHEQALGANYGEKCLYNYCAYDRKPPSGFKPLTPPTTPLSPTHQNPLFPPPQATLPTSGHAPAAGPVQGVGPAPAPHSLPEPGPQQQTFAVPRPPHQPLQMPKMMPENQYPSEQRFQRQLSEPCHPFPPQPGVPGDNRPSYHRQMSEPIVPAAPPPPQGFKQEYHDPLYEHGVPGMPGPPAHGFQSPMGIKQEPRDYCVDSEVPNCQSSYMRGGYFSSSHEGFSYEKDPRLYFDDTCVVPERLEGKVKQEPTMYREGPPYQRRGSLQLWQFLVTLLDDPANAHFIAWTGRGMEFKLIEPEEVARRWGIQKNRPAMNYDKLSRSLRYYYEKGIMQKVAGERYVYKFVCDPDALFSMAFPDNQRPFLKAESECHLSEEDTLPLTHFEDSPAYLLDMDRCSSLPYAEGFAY
In short: as §1

HSF1 = HSF1 (Homo sapiens, UniProt Q00613 1-529); conditions: protein: recombinant; tags: N-terminal GST; chain copies: 3; dsDNA, one strand shown
Sequence of HSF1 (Q00613 whole entry): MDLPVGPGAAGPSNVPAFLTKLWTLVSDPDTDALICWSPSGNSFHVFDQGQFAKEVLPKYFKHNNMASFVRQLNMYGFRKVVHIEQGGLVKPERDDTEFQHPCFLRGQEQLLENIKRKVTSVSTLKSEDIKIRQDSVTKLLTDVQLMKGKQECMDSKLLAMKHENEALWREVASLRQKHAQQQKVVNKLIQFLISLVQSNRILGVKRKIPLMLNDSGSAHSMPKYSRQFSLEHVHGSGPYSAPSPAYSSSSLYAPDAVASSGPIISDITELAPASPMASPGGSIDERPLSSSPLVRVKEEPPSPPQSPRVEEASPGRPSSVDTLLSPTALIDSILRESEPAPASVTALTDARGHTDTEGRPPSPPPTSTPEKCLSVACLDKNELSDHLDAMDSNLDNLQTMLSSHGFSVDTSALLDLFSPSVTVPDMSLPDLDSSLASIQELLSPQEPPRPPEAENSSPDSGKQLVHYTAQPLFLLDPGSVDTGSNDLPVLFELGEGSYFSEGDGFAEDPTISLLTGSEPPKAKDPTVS
In short: as §1

SPIC = molecular target: T2, SPIC (Homo sapiens, UniProt Q8N5J4 1-248); conditions: protein: recombinant; tags: N-terminal GST; dsDNA, one strand shown
T2 sequence: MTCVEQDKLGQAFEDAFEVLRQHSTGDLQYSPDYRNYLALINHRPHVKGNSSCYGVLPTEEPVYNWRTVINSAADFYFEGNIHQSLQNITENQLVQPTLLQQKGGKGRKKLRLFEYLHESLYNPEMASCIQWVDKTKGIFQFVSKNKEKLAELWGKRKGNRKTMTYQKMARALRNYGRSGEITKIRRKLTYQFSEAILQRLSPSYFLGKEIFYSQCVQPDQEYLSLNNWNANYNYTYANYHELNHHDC
In short: as §1

ELF4 = ELF4 (Homo sapiens, UniProt Q99607 1-663); conditions: protein: recombinant; tags: N-terminal GST; dsDNA, one strand shown
Sequence of ELF4 (Q99607 whole entry): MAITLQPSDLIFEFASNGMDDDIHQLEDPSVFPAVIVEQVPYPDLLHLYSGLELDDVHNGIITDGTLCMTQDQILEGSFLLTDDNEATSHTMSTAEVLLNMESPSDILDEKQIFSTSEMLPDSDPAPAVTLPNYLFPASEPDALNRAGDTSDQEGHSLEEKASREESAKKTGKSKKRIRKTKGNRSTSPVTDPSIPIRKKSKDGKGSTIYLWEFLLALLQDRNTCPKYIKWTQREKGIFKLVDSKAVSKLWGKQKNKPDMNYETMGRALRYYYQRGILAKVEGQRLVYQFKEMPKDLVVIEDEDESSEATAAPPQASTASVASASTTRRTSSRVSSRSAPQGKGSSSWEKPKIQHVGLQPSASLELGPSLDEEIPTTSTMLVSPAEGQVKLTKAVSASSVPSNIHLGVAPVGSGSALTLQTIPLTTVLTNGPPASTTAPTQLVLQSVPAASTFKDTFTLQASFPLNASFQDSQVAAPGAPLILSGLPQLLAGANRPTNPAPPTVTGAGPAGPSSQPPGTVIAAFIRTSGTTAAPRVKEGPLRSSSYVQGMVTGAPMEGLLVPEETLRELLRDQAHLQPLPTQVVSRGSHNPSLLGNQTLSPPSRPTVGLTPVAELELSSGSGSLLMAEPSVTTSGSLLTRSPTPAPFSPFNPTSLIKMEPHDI
In short: as §1

ELK4 = molecular target: T3, ELK4 (Homo sapiens, UniProt P28324-2 1-405); conditions: protein: recombinant; tags: N-terminal GST; dsDNA, one strand shown
T3 sequence: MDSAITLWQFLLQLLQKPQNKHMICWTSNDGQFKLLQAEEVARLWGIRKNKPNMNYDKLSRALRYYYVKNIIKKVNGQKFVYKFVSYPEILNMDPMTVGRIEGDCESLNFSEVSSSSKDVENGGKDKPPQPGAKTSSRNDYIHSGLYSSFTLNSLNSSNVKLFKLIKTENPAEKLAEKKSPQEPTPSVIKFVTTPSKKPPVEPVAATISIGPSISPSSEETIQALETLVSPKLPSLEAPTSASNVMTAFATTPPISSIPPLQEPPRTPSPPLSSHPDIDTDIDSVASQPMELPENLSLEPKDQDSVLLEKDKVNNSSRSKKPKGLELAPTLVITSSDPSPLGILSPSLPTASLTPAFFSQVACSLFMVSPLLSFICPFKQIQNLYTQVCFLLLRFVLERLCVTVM
In short: as §1

ETV2 = molecular target: T4, ETV2 (Homo sapiens, UniProt O00321 1-342); conditions: protein: recombinant; tags: N-terminal GST; dsDNA, one strand shown
T4 sequence: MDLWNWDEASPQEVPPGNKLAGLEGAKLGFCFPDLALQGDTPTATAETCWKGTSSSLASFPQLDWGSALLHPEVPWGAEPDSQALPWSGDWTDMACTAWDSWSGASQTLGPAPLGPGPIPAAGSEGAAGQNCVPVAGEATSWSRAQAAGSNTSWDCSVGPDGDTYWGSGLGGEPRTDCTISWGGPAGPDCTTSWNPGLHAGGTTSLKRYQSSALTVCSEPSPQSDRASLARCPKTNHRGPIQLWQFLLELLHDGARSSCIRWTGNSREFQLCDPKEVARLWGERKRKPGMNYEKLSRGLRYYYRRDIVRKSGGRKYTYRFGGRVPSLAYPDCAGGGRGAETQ
In short: as §1

ELF3 = molecular target: T5, ELF3 (Homo sapiens, UniProt P78545 1-371); conditions: protein: recombinant; tags: N-terminal GST; dsDNA, one strand shown
T5 sequence: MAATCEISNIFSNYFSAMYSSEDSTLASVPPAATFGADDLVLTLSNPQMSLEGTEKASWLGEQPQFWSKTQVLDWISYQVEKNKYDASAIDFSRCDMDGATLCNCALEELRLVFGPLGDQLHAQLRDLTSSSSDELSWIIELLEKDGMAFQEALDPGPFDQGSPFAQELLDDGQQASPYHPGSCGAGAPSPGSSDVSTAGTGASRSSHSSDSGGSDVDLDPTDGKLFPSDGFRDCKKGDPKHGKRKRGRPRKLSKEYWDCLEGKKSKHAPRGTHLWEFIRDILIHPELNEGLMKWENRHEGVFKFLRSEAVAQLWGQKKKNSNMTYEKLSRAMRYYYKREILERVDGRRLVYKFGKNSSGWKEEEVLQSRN
In short: as §1

CRX = CRX (Homo sapiens, UniProt O43186 1-299); conditions: protein: recombinant; tags: N-terminal GST; dsDNA, one strand shown
Sequence of CRX (O43186 whole entry): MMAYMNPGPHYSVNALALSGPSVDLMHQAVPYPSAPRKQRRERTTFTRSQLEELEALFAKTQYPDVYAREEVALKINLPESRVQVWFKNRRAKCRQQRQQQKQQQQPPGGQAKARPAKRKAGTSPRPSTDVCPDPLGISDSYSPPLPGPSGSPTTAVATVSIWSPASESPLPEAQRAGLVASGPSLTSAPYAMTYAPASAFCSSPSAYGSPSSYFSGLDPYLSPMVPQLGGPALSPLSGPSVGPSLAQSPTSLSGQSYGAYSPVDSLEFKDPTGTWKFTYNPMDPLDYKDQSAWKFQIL
In short: as §1

ETV1 = ETV1 (Homo sapiens, UniProt P50549 1-477); conditions: protein: recombinant; tags: N-terminal GST; dsDNA, one strand shown
Sequence of ETV1 (P50549 whole entry): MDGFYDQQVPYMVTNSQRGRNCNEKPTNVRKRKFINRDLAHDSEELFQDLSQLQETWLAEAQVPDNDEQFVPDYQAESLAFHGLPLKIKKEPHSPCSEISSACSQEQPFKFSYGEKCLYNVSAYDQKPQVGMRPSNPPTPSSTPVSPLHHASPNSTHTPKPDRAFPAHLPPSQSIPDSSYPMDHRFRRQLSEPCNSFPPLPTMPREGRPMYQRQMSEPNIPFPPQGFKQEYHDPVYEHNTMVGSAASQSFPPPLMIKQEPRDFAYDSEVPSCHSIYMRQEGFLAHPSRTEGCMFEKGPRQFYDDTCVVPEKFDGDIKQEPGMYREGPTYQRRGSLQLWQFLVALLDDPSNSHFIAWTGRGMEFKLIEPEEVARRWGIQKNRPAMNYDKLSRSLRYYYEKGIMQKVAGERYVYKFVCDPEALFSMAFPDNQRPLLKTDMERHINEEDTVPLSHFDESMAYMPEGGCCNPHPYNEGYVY
In short: as §1

ERF = molecular target: T6, ERF (Homo sapiens, UniProt P50548 1-548); conditions: protein: recombinant; tags: N-terminal GST; dsDNA, one strand shown
T6 sequence: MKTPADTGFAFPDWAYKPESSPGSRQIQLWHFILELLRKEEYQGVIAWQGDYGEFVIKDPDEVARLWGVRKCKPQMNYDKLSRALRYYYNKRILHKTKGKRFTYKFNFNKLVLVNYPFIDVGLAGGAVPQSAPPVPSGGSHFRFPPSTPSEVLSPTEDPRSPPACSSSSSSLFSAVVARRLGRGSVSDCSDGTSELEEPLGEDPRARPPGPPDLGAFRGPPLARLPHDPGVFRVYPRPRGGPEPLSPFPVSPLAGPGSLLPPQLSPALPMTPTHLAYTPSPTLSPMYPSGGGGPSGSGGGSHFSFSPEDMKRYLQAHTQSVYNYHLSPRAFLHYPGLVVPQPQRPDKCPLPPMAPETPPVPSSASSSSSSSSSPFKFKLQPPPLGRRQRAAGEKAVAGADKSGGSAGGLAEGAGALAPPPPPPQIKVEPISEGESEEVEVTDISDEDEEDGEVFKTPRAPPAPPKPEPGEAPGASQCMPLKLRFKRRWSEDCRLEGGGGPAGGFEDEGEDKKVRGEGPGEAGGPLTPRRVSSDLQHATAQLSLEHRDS
In short: as §1

ETV3L = molecular target: T7, ETV3L (Homo sapiens, UniProt Q6ZN32 1-361); conditions: protein: recombinant; tags: N-terminal GST; dsDNA, one strand shown
T7 sequence: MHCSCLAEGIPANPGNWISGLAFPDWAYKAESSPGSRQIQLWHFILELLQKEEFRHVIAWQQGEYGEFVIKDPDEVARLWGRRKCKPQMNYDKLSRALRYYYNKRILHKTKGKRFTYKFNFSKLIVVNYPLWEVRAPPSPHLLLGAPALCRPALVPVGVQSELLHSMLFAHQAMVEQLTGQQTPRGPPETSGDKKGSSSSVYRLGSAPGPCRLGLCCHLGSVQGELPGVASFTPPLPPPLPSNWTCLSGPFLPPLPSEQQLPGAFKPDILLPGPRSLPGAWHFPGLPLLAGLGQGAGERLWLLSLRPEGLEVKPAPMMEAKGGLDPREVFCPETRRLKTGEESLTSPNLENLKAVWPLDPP
In short: as §1

ETS2 = molecular target: T8, ETS2 (Homo sapiens, UniProt P15036 1-469); conditions: protein: recombinant; tags: N-terminal GST; dsDNA, one strand shown
T8 sequence: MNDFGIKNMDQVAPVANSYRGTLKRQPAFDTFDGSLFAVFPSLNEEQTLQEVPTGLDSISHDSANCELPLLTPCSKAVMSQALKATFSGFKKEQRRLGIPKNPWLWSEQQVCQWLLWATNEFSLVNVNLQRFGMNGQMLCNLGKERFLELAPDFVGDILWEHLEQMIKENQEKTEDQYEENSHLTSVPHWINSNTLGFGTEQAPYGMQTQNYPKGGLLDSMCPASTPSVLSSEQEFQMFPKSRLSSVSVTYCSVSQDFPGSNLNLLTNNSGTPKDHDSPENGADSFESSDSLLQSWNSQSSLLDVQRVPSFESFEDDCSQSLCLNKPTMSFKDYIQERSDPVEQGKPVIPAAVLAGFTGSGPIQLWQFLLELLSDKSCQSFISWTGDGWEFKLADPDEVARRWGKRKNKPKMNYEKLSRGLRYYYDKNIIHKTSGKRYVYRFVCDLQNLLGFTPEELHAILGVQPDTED
In short: as §1

SPDEF = molecular target: T9, SPDEF (Homo sapiens, UniProt O95238 1-335); conditions: protein: recombinant; tags: N-terminal GST; dsDNA, one strand shown
T9 sequence: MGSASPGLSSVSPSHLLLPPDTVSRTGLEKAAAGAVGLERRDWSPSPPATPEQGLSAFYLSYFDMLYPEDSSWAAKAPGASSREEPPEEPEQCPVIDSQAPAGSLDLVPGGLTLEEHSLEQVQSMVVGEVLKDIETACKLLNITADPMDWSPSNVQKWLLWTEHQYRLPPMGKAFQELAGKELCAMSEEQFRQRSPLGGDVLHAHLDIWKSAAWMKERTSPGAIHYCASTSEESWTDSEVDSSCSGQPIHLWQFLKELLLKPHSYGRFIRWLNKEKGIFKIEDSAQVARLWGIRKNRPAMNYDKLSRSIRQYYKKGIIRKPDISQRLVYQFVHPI
In short: as §1

ETV7 = molecular target: T10, ETV7 (Homo sapiens, UniProt Q9Y603 1-341); conditions: protein: recombinant; tags: N-terminal GST; dsDNA, one strand shown
T10 sequence: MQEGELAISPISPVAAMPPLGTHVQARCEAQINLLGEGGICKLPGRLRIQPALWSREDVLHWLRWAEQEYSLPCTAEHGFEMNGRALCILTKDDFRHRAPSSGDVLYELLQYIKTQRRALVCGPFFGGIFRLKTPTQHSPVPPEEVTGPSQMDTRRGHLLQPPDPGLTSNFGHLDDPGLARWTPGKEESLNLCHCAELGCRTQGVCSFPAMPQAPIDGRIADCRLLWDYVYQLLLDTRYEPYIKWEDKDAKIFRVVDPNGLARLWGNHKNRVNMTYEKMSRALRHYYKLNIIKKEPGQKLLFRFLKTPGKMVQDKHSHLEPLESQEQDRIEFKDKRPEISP
In short: as §1

ELF5 = molecular target: T11, ELF5 (Homo sapiens, UniProt Q9UKW6-2 1-255); conditions: protein: recombinant; tags: N-terminal GST; dsDNA, one strand shown
T11 sequence: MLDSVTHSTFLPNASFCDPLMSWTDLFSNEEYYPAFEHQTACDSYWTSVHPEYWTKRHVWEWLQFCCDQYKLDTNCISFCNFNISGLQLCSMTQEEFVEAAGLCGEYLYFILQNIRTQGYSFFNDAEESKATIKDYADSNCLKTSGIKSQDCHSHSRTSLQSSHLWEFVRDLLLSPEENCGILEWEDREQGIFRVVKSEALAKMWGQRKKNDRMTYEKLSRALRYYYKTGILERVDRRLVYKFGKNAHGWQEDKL
In short: as §1

ETV3 = molecular target: T12, ETV3 (Homo sapiens, UniProt P41162-2 1-143); conditions: protein: recombinant; tags: N-terminal GST; dsDNA, one strand shown
T12 sequence: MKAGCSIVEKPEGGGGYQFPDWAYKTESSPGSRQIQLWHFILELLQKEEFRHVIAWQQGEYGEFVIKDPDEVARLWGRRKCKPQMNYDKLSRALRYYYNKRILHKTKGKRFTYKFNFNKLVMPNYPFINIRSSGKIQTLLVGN
In short: as §1

ETV6 = ETV6 (Homo sapiens, UniProt P41212 1-452); conditions: protein: recombinant; tags: N-terminal GST; dsDNA, one strand shown
Sequence of ETV6 (P41212 whole entry): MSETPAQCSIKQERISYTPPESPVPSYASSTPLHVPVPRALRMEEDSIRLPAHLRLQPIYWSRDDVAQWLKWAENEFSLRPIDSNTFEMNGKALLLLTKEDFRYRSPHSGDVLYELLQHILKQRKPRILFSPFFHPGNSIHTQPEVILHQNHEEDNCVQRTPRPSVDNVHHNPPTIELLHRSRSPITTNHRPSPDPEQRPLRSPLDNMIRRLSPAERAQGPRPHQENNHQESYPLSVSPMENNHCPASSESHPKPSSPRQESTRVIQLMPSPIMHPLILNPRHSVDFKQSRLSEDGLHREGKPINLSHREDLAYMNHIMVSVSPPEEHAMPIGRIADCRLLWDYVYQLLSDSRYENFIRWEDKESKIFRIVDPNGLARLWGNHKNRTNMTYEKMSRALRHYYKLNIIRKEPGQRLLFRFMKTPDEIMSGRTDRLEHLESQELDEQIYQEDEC
In short: as §1

Question: For TTGCGA, which binding signal (FEV) is on record?
Answer: 1.08 fold enrichment (6-mer frequency, TF over GST control)

Question: What about the binding signal (ETV5) of the same sequence?
Answer: 1.15 fold enrichment (6-mer frequency, TF over GST control)

Question: And the binding signal (HSF1)?
Answer: 1.24 fold enrichment (6-mer frequency, TF over GST control)

Question: What about the binding signal (SPIC) of the same sequence?
Answer: 1.35 fold enrichment (6-mer frequency, TF over GST control)

Question: What about the binding signal (ELF4) of the same sequence?
Answer: 1.14 fold enrichment (6-mer frequency, TF over GST control)

Question: And the binding signal (ELK4)?
Answer: 1.11 fold enrichment (6-mer frequency, TF over GST control)

Question: What about the binding signal (ETV2) of the same sequence?
Answer: 1.1 fold enrichment (6-mer frequency, TF over GST control)

Question: What about the binding signal (ELF3) of the same sequence?
Answer: 1.16 fold enrichment (6-mer frequency, TF over GST control)

Question: What about the binding signal (CRX) of the same sequence?
Answer: 1.15 fold enrichment (6-mer frequency, TF over GST control)

Question: And the binding signal (ETV1)?
Answer: 1.15 fold enrichment (6-mer frequency, TF over GST control)

Question: And the binding signal (ERF)?
Answer: 1.29 fold enrichment (6-mer frequency, TF over GST control)

Question: What about the binding signal (ETV3L) of the same sequence?
Answer: 1.14 fold enrichment (6-mer frequency, TF over GST control)

Question: And the binding signal (ETS2)?
Answer: 1.14 fold enrichment (6-mer frequency, TF over GST control)

Question: What about the binding signal (SPDEF) of the same sequence?
Answer: 1.11 fold enrichment (6-mer frequency, TF over GST control)

Question: What about the binding signal (ETV7) of the same sequence?
Answer: 1.14 fold enrichment (6-mer frequency, TF over GST control)

Question: And the binding signal (ELF5)?
Answer: 1.12 fold enrichment (6-mer frequency, TF over GST control)

Question: And the binding signal (ETV3)?
Answer: 1.08 fold enrichment (6-mer frequency, TF over GST control)

Question: What about the binding signal (ETV6) of the same sequence?
Answer: 1.11 fold enrichment (6-mer frequency, TF over GST control)
